USP10 block – blocks human USP10 ubiquitin-rhodamine cleavage; Q14694; purified USP10, Ub-rhodamine fluorescence, 60 min; inhibition, % at 20 µM; 1.1% of 47,000 active
USP28 inh – human USP28 deubiquitinase inhibition. Q96RU2. purified USP28, Ub-rhodamine cleavage fluorescence, 30 min. inhibition, % at 25 µM. 3% of 47,000 active
Target sequence (Q96RU2 whole entry, looked up): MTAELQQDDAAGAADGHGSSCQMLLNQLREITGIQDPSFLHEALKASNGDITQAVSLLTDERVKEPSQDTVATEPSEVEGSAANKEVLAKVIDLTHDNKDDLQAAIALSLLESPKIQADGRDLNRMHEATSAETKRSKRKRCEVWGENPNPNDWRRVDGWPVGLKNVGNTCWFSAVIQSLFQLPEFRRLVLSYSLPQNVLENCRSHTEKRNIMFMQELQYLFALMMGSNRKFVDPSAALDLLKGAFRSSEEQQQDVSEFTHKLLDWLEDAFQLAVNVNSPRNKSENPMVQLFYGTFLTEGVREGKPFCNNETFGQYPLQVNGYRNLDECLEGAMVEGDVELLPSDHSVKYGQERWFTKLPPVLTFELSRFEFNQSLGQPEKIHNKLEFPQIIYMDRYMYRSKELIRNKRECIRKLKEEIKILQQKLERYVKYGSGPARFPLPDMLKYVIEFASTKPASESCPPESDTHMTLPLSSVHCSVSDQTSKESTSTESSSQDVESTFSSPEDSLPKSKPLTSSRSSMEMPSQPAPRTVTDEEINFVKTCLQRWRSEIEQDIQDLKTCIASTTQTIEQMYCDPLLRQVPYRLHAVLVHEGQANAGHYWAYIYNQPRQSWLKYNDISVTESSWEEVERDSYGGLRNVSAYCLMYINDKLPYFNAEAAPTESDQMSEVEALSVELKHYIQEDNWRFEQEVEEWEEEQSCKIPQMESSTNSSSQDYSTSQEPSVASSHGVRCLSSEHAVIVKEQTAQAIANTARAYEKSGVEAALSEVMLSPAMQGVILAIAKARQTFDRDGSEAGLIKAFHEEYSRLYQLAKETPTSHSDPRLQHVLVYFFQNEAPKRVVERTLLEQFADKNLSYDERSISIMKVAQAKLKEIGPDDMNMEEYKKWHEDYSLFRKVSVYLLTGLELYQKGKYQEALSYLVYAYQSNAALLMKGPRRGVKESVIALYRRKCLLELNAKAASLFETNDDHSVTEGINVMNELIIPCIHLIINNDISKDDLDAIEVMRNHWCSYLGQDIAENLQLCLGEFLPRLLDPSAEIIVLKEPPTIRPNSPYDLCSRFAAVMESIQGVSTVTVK
USP17 inh – inhibitors of human USP17 deubiquitinase; purified USP17, Ub-rhodamine cleavage fluorescence, 3 h; inhibition, % at 50 µM; 6.5% of 47,000 active
USP30 block – inhibitors of human USP30 deubiquitinase | Q70CQ3 | purified USP30, Ub-rhodamine cleavage fluorescence | inhibition, % at 25 µM | 5.3% of 47,000 active
USP8 inh – human USP8 deubiquitinase inhibition. purified USP8, Ub-rhodamine cleavage fluorescence, 30 min. 4.2% of 47,000 active. P40818. inhibition, % at 20 µM
A number is an active result. This is a sample that favours compounds with a hit; in the whole collection about 14% have one here. Rule as the data show it: active = inhibition above about 30%; inactive = the rest.

Results for COc1ccccc1S(=O)(=O)N1CC[C@@H]2CN(C)[C@@H]2C1 ?
USP10 block: inactive; USP28 inh: inactive; USP17 inh: 56; USP30 block: inactive; USP8 inh: inactive

Results for COCCn1c(SCC(=O)Nc2cc(C)ccc2C)nnc1-c1c[nH]c2ccccc12 ?
USP10 block: inactive; USP28 inh: inactive; USP17 inh: inactive; USP30 block: inactive; USP8 inh: inactive

What do the screens show for `COc1ccc(C(=O)NCc2nnc(SCC(=O)Nc3ccc(C)c(Cl)c3)o2)cc1`?
USP10 block: inactive; USP28 inh: inactive; USP17 inh: inactive; USP30 block: inactive; USP8 inh: inactive

How did COc1cccc(-c2cn3c(-c4ccccc4)c(-c4ccccc4)nc3n2-c2cccc(Cl)c2)c1 do in these assays?
USP10 block: inactive; USP28 inh: inactive; USP17 inh: inactive; USP30 block: inactive; USP8 inh: 81

What do the screens show for `Cc1nc(COc2ccccc2)sc1C(=O)NC1CCCC1`?
USP10 block: inactive; USP28 inh: inactive; USP17 inh: 39; USP30 block: inactive; USP8 inh: inactive

What do the screens show for `COc1ccc(-c2cc(C)no2)cc1S(=O)(=O)Nc1ccc(-c2ccno2)cc1`?
USP10 block: inactive; USP28 inh: inactive; USP17 inh: inactive; USP30 block: inactive; USP8 inh: 59

What do the screens show for `COc1ccc2occ(CC(=O)Nc3nnc(SC)s3)c2c1`?
USP10 block: inactive; USP28 inh: inactive; USP17 inh: 33; USP30 block: inactive; USP8 inh: inactive

What do the screens show for `O=C(Cc1nnc2c(-c3nc(C4CC4)no3)cccn12)N1CCCCCC1`?
USP10 block: inactive; USP28 inh: inactive; USP17 inh: inactive; USP30 block: inactive; USP8 inh: 43

How did Cc1cc(C)cc(C(=O)OCC(=O)Nc2ccc3c(c2)OCCO3)c1 do in these assays?
USP10 block: inactive; USP28 inh: inactive; USP17 inh: inactive; USP30 block: inactive; USP8 inh: inactive

What do the screens show for `COc1ccc(NS(=O)(=O)c2ccc(O)c([N+](=O)[O-])c2)cc1S(=O)(=O)N1CCCCC1`?
USP10 block: inactive; USP28 inh: inactive; USP17 inh: inactive; USP30 block: inactive; USP8 inh: inactive

Results for Cc1nc(-c2ccccc2)n(Cc2ccccc2)c(=O)c1CCO ?
USP10 block: inactive; USP17 inh: inactive; USP8 inh: inactive

How did CNC(=O)[C@H]1C[C@@H]2CN(C(=O)NCC3CCCCC3)C[C@H]1O2 do in these assays?
USP10 block: inactive; USP28 inh: inactive; USP17 inh: inactive; USP30 block: inactive; USP8 inh: inactive

How did Cc1nn(-c2ccc(Cl)cc2)c(C)c1S(=O)(=O)N1CCN(C)CC1 do in these assays?
USP10 block: inactive; USP28 inh: inactive; USP17 inh: inactive; USP30 block: inactive; USP8 inh: inactive

Results for CC(C)c1ccc(NC(=O)C2CCN(S(=O)(=O)c3cccc4cnccc34)CC2)cc1 ?
USP10 block: inactive; USP28 inh: 45; USP17 inh: inactive; USP30 block: inactive; USP8 inh: inactive

How did Cc1ccccc1C(=O)NCCn1cc(SCC(=O)N2CCOCC2)c2ccccc21 do in these assays?
USP10 block: inactive; USP28 inh: inactive; USP17 inh: inactive; USP30 block: inactive; USP8 inh: inactive

Results for CC1CCc2c(sc3nc(CN4CCOCC4)nc(Nc4ccc(C(C)(C)C)cc4)c23)C1 (centres undefined) ?
USP10 block: inactive; USP28 inh: inactive; USP17 inh: inactive; USP30 block: inactive; USP8 inh: 31

What do the screens show for `Cc1c(-c2noc(-c3ccc[nH]3)n2)nnn1-c1ccc(F)cc1`?
USP10 block: inactive; USP28 inh: inactive; USP17 inh: inactive; USP30 block: inactive; USP8 inh: inactive

How did CC(=O)Nc1ccc(S(=O)(=O)N2CCCC(C(=O)NCCc3ccccc3)C2)cc1 (centres undefined) do in these assays?
USP10 block: inactive; USP28 inh: inactive; USP17 inh: inactive; USP30 block: inactive; USP8 inh: inactive

How did CN1C[C@@]23CN(C(=O)c4cnccn4)C[C@@H](C[C@@H]2S1(=O)=O)O3 do in these assays?
USP10 block: inactive; USP28 inh: inactive; USP17 inh: inactive; USP30 block: 32; USP8 inh: inactive

How did COc1ccc(-c2[nH]ncc2CN2CCN(c3ccc(F)cc3)CC2)cc1 do in these assays?
USP10 block: inactive; USP28 inh: inactive; USP17 inh: inactive; USP30 block: inactive; USP8 inh: inactive

What do the screens show for `Oc1ccc2ccccc2c1CN1CCN(c2ncccn2)CC1`?
USP10 block: inactive; USP17 inh: 36; USP8 inh: inactive

How did O=C(CSc1cn(CC(=O)N2CCCCC2)c2ccccc12)Nc1ccc(Cl)cc1 do in these assays?
USP10 block: inactive; USP28 inh: inactive; USP17 inh: 38; USP30 block: inactive; USP8 inh: inactive

What do the screens show for `O=c1c2cnc3nc(-c4cccnc4)nn3c2ccn1Cc1ccco1`?
USP10 block: inactive; USP28 inh: inactive; USP17 inh: inactive; USP30 block: inactive; USP8 inh: inactive

What do the screens show for `O=C(NC1CCC1)c1c2c(-c3ccncc3)ncnc2n2ccccc12`?
USP10 block: inactive; USP17 inh: 68; USP8 inh: inactive

Results for O=c1[nH]c2ccccc2c(=O)n1CCc1nc(-c2ccc(F)cc2)no1 ?
USP10 block: inactive; USP28 inh: inactive; USP17 inh: 36; USP30 block: inactive; USP8 inh: inactive

How did Cc1ccnc(SCc2cc(=O)c(OC(=O)c3c(F)cccc3Cl)co2)n1 do in these assays?
USP10 block: inactive; USP28 inh: inactive; USP17 inh: 39; USP30 block: inactive; USP8 inh: 31

Results for CCOc1cccc(NC(=O)c2ccc(S(=O)(=O)N3CCc4ccccc4C3)cc2)c1 ?
USP10 block: inactive; USP28 inh: inactive; USP17 inh: 53; USP30 block: 41; USP8 inh: inactive

How did CC(=O)N1CCC(n2c(C)nc(C(=O)NCc3cccc(F)c3)c2C)CC1 do in these assays?
USP10 block: inactive; USP28 inh: inactive; USP17 inh: inactive; USP30 block: inactive; USP8 inh: inactive

How did Cc1ccccc1NC(=O)c1nn(C)c2ccccc2c1=O do in these assays?
USP10 block: inactive; USP28 inh: inactive; USP17 inh: inactive; USP30 block: inactive; USP8 inh: inactive

What do the screens show for `NC(=O)c1nc(-c2cccnc2)nc2c1[nH]c(=O)n2-c1ccc2c(c1)OCO2`?
USP10 block: inactive; USP28 inh: 53; USP17 inh: 46; USP30 block: inactive; USP8 inh: 53

Results for COc1cccc(NC(=O)N2CCc3nc(C(=O)N4CCCCC4)sc3CC2)c1 ?
USP10 block: inactive; USP28 inh: inactive; USP17 inh: inactive; USP30 block: inactive; USP8 inh: inactive

How did Fc1cccc(-c2nnc(C3CC34CCN(Cc3nc(C5CC5)no3)CC4)o2)c1 (centres undefined) do in these assays?
USP10 block: inactive; USP28 inh: inactive; USP17 inh: inactive; USP30 block: inactive; USP8 inh: inactive

How did O=C(Nc1ccccc1)Nc1ccc(F)c(-c2nnc(-c3ccccc3)o2)c1 do in these assays?
USP10 block: inactive; USP28 inh: inactive; USP17 inh: inactive; USP30 block: inactive; USP8 inh: inactive

How did Cc1nc(NC2CC2)c2c(-c3ccccc3)csc2n1 do in these assays?
USP10 block: inactive; USP28 inh: inactive; USP17 inh: inactive; USP30 block: inactive; USP8 inh: inactive

Bioassay records from PubChem.
